The results in this text go back to PubChem BioAssay (EPA / NIEHS).

SMILES strings stand for the structures. Active and inactive are the calls of the source. The calls were made as follows: active = hit-call score of the fitted dose curve at least 0.9, where 1 is the maximum; inactive = score below 0.9.

The nature of test [1]: CEETOX_H295R_ANDR: CeeTox H295R High-throughput Steroidogenesis Assay for Androstenedione (ANDR) (AID 2283436). Particulars: actives raise or lower the signal. The essentials: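 H295R cells, following OECD 456 with minor changes, exposed to chemicals for 48 h. Androstenedione in the medium was quantified by HPLC-MS/MS after MTBE extraction. Fitting was bidirectional versus DMSO; chemicals were diluted until MTT viability was ≥70%.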

A short description of test [2]: CEETOX_H295R_CORTIC: CeeTox H295R High-throughput Steroidogenesis Assay for Corticosterone (CORTIC) (AID 2283437).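 Also: corticosterone secreted into medium quantified by mass spectrometry.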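 As to AC50: human H295R adrenal cells prestimulated with forskolin before chemical exposure.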 The settings on record: actives raise or lower the signal. The essentials:
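H295R adrenal cells prestimulated 48 hours with 10 uM forskolin, then exposed 48 hours to chemical in 0.1% DMSO. Corticosterone in medium measured by HPLC-MS/MS after MTBE extraction; MTT viability in the same wells; bidirectional fit versus DMSO.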

Test [3] can be described thus: CEETOX_H295R_CORTISOL: CeeTox H295R High-throughput Steroidogenesis Assay for Cortisol (AID 2283438).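 Also: cortisol secreted into medium quantified by LC-MS/MS.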 The settings on record: actives raise or lower the signal. In a few lines: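 Forskolin-primed H295R cells (10 uM, 48 h) treated 48 h with test chemical in 0.1% DMSO. Cortisol in medium quantified by MTBE extraction and HPLC-MS/MS; bidirectional fit vs DMSO, MTT viability in same wells.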

Test [4] can be described thus: CEETOX_H295R_DOC: CeeTox H295R High-throughput Steroidogenesis Assay for DOC (AID 2283439). Particulars: actives raise or lower the signal. In a few lines: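 H295R cells prestimulated 48 h with 10 uM forskolin, then exposed 48 h to test chemical (0.1% DMSO final). Medium 11-deoxycorticosterone measured by HPLC-MS/MS after MTBE extraction; bidirectional fit vs DMSO, viability checked by MTT in same wells.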

The nature of test [5]: CEETOX_H295R_PROG: CeeTox H295R High-throughput Steroidogenesis Assay for Progesterone (PROG) (AID 2283442).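 As to AC50: human H295R adrenal cells primed with 10 µM forskolin before dosing.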 The settings on record: actives raise or lower the signal. In a few lines: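 Measured analyte is progesterone secreted by H295R cells at 48 h of chemical treatment, following 10 uM forskolin priming. Quantitation used HPLC-MS/MS against a 7-point standard curve; cytotoxicity was checked by MTT absorbance.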

Read-out in test [6]: Tumor necrosis factor receptor superfamily member 6 (Homo sapiens) (UniProt P25445)
The experiment in a line: LTEA_HepaRG_FAS: Life Technologies and Expression Analysis (LTEA) Assay for Fas cell surface death receptor (FAS) using HepaRG (AID 2283447). The settings on record: mRNA level, 48 h; actives raise or lower the signal. In a few lines: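 Differentiated HepaRG cells in serum-free induction medium were exposed 48 h to 8 half-log concentrations up to 100 uM in 0.5% DMSO, in duplicate. FAS mRNA was measured by qRT-PCR normalised to ACTB, GAPDH and POLR2A; bidirectional fit versus DMSO.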

Read-out in test [7]: Fatty acid synthase (Homo sapiens) (UniProt P49327)
In words: LTEA_HepaRG_FASN: Life Technologies and Expression Analysis (LTEA) Assay for Fatty Acid Synthase (FASN) using HepaRG (AID 2283448).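 As to AC50: differentiated human HepaRG liver cells in serum-free induction medium.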 The settings on record: mRNA level, 48 h; actives raise or lower the signal. In a few lines: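 Differentiated HepaRG cells in serum-free induction medium exposed 48 h in duplicate to eight half-log concentrations, top 100 uM, 0.5% DMSO. FASN mRNA by qRT-PCR normalised to ACTB, GAPDH, POLR2A; bidirectional fit versus DMSO.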

A short description of test [8]: CEETOX_H295R_ESTRADIOL: CeeTox H295R High-throughput Steroidogenesis Assay for Estradiol (AID 2283440).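 Also: estradiol secreted into medium quantified by LC-MS/MS after dansyl derivatisation.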 Particulars: actives raise or lower the signal. The essentials:
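Readout is estradiol in conditioned medium, quantified by reverse-phase HPLC-MS/MS against a 7-point standard curve. Cells: H295R, forskolin-stimulated, then dosed 48 h in 0.1% DMSO; activity fitted in both directions relative to DMSO.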

Test [9] in a line: CEETOX_H295R_ESTRONE: CeeTox H295R High-throughput Steroidogenesis Assay for Estrone (AID 2283441).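 Also: estrone secreted into medium measured by LC-MS/MS after dansyl derivatization.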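 As to AC50: human adrenal H295R cells prestimulated with forskolin for two days.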 Particulars: actives raise or lower the signal. The essentials:
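H295R cells prestimulated 48 h with 10 uM forskolin, then exposed 48 h to chemicals in 0.1% DMSO final; estrone in medium extracted with MTBE, dansyl-derivatized, quantified by HPLC-MS/MS; bidirectional fitting versus DMSO, viability by MTT.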

Read-out in test [10]: Cyclin D2 (CCND2), CCND2 (gene 894)
In words: LTEA_HepaRG_CCND2: Life Technologies and Expression Analysis (LTEA) Assay for Cyclin D2 (CCND2) using HepaRG (AID 2283449).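 Also: CCND2 transcript measured by TaqMan qRT-PCR and normalised to three housekeeping genes.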 Particulars: mRNA level, 48 h; actives raise or lower the signal. The essentials:
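Chemicals in 0.5% DMSO, eight half-log concentrations from 100 uM top, were applied in duplicate for 48 h to human HepaRG cells in serum-free induction medium. CCND2 mRNA by TaqMan qRT-PCR, normalised to ACTB/GAPDH/POLR2A; bidirectional fit versus DMSO.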

Fatty acid synthase (Homo sapiens), sequence (P49327 whole entry, looked up): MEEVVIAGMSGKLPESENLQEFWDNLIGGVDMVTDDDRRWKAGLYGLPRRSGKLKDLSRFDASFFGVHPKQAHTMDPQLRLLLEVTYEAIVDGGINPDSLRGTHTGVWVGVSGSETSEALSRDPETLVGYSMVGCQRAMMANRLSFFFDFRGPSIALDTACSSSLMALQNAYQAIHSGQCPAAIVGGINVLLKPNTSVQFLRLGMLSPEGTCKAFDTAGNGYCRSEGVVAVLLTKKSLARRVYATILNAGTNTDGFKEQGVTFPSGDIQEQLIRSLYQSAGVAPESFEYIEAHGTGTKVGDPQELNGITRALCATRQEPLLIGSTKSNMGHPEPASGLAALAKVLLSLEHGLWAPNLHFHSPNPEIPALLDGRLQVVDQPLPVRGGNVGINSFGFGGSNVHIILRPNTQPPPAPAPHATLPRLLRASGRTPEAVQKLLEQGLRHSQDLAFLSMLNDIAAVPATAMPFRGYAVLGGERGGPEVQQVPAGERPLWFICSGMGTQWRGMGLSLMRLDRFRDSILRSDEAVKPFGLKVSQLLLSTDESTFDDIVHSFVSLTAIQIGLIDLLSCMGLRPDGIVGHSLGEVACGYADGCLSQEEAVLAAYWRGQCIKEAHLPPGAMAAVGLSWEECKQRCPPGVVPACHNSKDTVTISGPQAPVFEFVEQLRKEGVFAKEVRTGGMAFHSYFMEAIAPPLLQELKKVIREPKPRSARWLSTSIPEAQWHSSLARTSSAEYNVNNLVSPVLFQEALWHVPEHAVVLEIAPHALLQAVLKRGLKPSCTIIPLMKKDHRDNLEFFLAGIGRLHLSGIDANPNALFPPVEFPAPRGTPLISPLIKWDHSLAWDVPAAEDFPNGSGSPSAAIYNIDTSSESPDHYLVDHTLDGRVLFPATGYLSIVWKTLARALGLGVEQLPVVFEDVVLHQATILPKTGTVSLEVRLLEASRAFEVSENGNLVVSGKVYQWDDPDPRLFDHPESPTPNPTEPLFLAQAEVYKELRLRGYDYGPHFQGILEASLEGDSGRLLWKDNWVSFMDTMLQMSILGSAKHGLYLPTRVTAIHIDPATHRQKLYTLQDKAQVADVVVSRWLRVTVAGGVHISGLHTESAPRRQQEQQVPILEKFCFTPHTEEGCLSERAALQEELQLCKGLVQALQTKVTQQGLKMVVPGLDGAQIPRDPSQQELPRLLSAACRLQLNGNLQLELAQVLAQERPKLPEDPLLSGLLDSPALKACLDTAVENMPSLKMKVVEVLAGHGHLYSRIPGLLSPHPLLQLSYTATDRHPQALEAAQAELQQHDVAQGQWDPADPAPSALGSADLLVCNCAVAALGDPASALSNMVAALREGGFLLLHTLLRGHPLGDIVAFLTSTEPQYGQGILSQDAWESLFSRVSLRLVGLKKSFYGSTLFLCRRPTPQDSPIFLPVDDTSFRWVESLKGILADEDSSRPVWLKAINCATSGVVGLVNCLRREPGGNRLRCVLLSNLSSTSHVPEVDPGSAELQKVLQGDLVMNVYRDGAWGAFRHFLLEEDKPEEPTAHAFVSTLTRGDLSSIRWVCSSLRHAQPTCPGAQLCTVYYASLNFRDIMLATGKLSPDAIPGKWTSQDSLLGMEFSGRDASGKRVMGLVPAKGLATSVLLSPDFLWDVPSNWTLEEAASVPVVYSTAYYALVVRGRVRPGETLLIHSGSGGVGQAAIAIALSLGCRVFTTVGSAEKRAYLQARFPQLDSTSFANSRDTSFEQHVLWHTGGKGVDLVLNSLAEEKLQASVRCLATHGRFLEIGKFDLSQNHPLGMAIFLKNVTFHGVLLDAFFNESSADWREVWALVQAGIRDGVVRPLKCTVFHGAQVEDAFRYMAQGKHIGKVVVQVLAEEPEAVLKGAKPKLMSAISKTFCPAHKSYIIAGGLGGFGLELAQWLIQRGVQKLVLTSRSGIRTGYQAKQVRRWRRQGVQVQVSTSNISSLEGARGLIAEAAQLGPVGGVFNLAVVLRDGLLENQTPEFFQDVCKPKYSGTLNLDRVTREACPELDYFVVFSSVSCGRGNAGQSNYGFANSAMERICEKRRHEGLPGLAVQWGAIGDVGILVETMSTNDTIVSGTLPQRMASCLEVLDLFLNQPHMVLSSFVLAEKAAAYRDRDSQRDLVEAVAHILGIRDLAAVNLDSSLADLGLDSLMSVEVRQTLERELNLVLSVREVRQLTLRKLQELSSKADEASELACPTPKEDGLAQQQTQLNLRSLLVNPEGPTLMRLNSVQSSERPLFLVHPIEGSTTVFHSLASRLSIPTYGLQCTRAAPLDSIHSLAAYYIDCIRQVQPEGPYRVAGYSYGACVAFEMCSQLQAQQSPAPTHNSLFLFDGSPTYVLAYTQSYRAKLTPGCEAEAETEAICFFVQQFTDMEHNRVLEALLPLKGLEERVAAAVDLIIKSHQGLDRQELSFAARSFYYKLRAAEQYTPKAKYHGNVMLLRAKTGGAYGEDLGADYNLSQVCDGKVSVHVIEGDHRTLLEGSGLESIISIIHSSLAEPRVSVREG

What is called AC50 is the concentration at which the activity in the assay is half-maximal. For the compound `CCCCOC(=O)c1ccc(O)cc1`, the call in test [1], in test [2], in [3], in test [4], in test [6] and in [7] was inactive. In addition, the half-maximal activity concentration (AC50) in test [5] is 3.6 µM (active).

For the compound `CCCCCCCCOC(=O)c1cc(O)c(O)c(O)c1`, the compound was called inactive in test [3], in test [8], in [9], in test [6], in test [7] and in [10]. The AC50 is 5 µM (active) in test [4] and 2.44 µM (active) in test [5].

In the case of `O=C1CCC(C2CCCCC2)CC1`, the call in test [2], in [3], in [4], in [5], in test [6] and in test [7] was inactive. The compound was called inactive in [10].

Regarding `COc1cccc([C@H](O)C2CCN(CCc3ccc(F)cc3)CC2)c1OC`, the AC50 in test [2] was 1.22 µM (active); in test [4], 9.1 µM (active); in test [5], 0.405 µM (active). Moreover, the result in [3], in test [8], in test [9], in test [6], in [7] and in [10] was inactive.

Turning to `CO[C@H]1/C=C/O[C@@]2(C)Oc3c(C)c(O)c4c(O)c(c(/C=N/N5CCN(C)CC5)c(O)c4c3C2=O)NC(=O)/C(C)=C\C=C\[C@H](C)[C@H](O)[C@@H](C)[C@@H](O)[C@@H](C)[C@H](OC(C)=O)[C@@H]1C`, the compound was called inactive in test [5], in test [6] and in test [7].

Turning to `CC1(C)NC(=O)N(c2ccc([N+](=O)[O-])c(C(F)(F)F)c2)C1=O`, the compound was classed as inactive in test [6] and in [7].

With `CC(O)CC(C)(C)O` (centres undefined), the result in test [6] and in [7] was inactive.

In the case of `Cc1cn([C@H]2C[C@H](N=[N+]=[N-])[C@@H](CO)O2)c(=O)[nH]c1=O`, the outcome in test [6] and in [7] was inactive.

As to `CC(C)(c1cc(Br)c(O)c(Br)c1)c1cc(Br)c(O)c(Br)c1`, the compound was classed as inactive in test [2], in test [3], in test [4], in test [7] and in test [10]. The concentration at half-maximal activity (AC50) in test [5] is 4.87 µM (active); in test [6], 92.5 µM (active).

On to `O=C1c2ccccc2C(=O)N1CCc1noc(-c2ccc(CN3CCCCCC3)s2)n1`, for which the call in test [5], in [6], in test [7] and in test [10] was inactive.

For `CC(C)(C)c1cc(/C=C2\SC(N)=NC2=O)cc(C(C)(C)C)c1O`, the concentration at half-maximal activity (AC50) in [2] was 0.754 µM (active); in test [4], 0.866 µM (active); in test [5] it was 0.897 µM (active); in [7] it was 12.2 µM (active). The compound was called inactive in [3], in [8], in test [9], in [6] and in test [10].

`CCCCCCCCN(C)CCCCCCCC`: the compound was classed as inactive in [1], in test [2], in test [3], in [4], in [5] and in test [6]. Besides, the call in test [7] and in test [10] was inactive.

As for `O=C(Nc1ccc(Cl)cc1)Nc1ccc(Cl)c(Cl)c1`, the call in [1], in test [2], in [3], in test [8] and in [9] was inactive. Moreover, the concentration at half-maximal activity (AC50) in test [4] is 0.417 µM (active); in test [5], 0.318 µM (active); in [6], 23.1 µM (active); in test [7], 17.5 µM (active).

In the case of `O=c1[nH]sc2ccccc12`, the compound was classed as inactive in test [6] and in test [7].

In the case of `O=c1c(-c2ccc(O)cc2)coc2cc(O)cc(O)c12`, the concentration at half-maximal activity (AC50) in [1] is 14.1 µM (active); in test [3], 12.4 µM (active); in test [4], 4.44 µM (active); in test [5], 12.4 µM (active). Further, the result in test [2], in test [6], in test [7] and in [10] was inactive.

On to `OC12N=C(c3ccccc3)SC1Cc1cc(Cl)ccc12` (centres undefined), for which the AC50 in test [2] was 17.7 µM (active); in [3] it was 28.5 µM (active); in test [4], 17.6 µM (active); in test [7], 2.18 µM (active). The result in test [8], in [9], in test [5], in [6] and in [10] was inactive.

As for `COc1ccc2cc(S(=O)(=O)N[C@H](CC(=O)N[C@H](Cc3ccc(CN4[C@H](C)CCC[C@@H]4C)cc3)C(=O)N(C)C(C)C)c3ccc4c(c3)OCO4)ccc2c1`, the AC50 in test [6] is 15.1 µM (active). Moreover, the compound was called inactive in test [7].

As to `CCCCCCCCCCCC[N+](C)(C)C`, the result in test [2], in test [3], in [4], in [5] and in [10] was inactive. The AC50 in test [6] is 82.5 µM (active); in [7], 80.9 µM (active).

Take `CN1C(=O)N(c2ccccc2Br)Cc2cnc(Nc3ccc4c(c3)OCC(CO)O4)nc21` (centres undefined): the result in test [2], in test [3], in test [8] and in [10] was inactive. Besides, the AC50 in test [4] was 0.679 µM (active); in test [9], 0.326 µM (active); in test [5], 0.661 µM (active); in test [6] it was 90.4 µM (active); in [7] it was 78.3 µM (active).
